Screens as filed in PubChem BioAssay.
An excerpt weighted towards active compounds, which were near 3% of everything screened.
INS promoter inh = inhibitors of insulin promoter-driven GFP, primary screen, imaging, TRM-6 cells (human fetal islet line), eGFP reporter, cell count; reporter expression induced with tamoxifen; inhibition, % at 2 µM; 130,000 compounds, 0.9% hits; AID 1273, 2008;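 active means inhibition above the mean plus 3 SD, with well images judged a real hit on visual review, cut at about 60% in these data, passing the limit was not always enough; inconclusive means inhibition over the cutoff but images rejected on review; inactive means inhibition not above the cutoff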
SDO1 yeast rescue = growth rescue of sdo1-depleted yeast, primary screen, S. cerevisiae, bone marrow failure model | z-score at 10 µM | S. cerevisiae sdo1-depleted JHY4D growth rescue, OD600 30 h; stronger effect = higher value; pdr5 snq2 efflux-pump mutant strain | AID 817, 2007 | 140,000 compounds, 0.21% hits;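 active means z-score above 3 at both the 24 hr and the 30 hr optical density reads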;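 further: z-score against mean and SD of all compound wells on the same plate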
ROMK primary = ROMK potassium channel modulators, primary screen, cell-based, thallium flux, MLSMR library | 130,000 compounds, 2% hits | ATP-sensitive inward rectifier potassium channel 1 (Homo sapiens), P48048 | Tet-inducible ROMK, thallium flux fluorescence; actives lie on both sides | B-score at 10 µM | AID 1918, 2009;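 active means signal ratio slope over the read window, or its plate-corrected B-score, at least 3 SD from the plate mean, either direction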;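 further: B-score of the F/F0 ratio slope over 7 to 12 s after thallium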
Target sequence (P48048 whole entry, looked up): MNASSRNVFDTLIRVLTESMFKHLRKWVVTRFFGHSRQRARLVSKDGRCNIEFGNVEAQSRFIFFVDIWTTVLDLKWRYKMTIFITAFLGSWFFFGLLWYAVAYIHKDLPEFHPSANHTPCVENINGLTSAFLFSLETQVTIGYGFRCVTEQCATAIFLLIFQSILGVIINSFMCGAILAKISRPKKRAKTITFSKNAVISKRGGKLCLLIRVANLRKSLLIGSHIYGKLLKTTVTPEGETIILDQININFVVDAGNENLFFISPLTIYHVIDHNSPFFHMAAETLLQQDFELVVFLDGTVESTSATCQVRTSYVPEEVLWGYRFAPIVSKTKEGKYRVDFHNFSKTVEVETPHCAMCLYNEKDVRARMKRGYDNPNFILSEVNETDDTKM
Measles CPE = compounds protecting cells from measles virus cytopathic effect, primary screen, measles RdRp inhibitor project, single point, MLSMR library, absorbance. AID 841, 2007. protection (pct of control), % at 4 µM. Measles virus-infected cells, CPE protection. 140,000 compounds, 1.5% hits; in the data active means protection mostly above about 24%, no sharp cut-off; inactive means mostly below about 26%
ROMK hit retest = ROMK channel modulator hit retest, confirmation, cell-based, thallium flux, duplicate, resupplied hits | shares compounds with ROMK primary | normalized thallium flux (F/F0 slope) at 10 µM | fluorescence ratio; stronger effect = lower value | 3,000 compounds, 54% hits;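 active means Flux at 10 µM at least 3 SD below or above vehicle control mean in one or both replicates; inconclusive means no clear call, values can overlap the other calls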
Starred values were filed as active, the others as inactive; ? = inconclusive; / = no result shown.

SMILES	INS promoter inh	SDO1 yeast rescue	ROMK primary	Measles CPE	ROMK hit retest
O=C(/C=C/c1cccs1)N1CCN(c2ccccc2)CC1	-58	/	1.2	/	/
CC(C)(C)NC(=S)N/N=C\c1ccc(-c2ccc([N+](=O)[O-])cc2)o1	/	/	-3.5*	/	0.048*
N#C/C(=C(/O)CO/N=C/c1ccccc1Cl)c1nc2ccccc2[nH]1	/	/	-0.074	/	/
CCOC(=O)C1CCN(C(=O)C2CCN(S(=O)(=O)c3cc(Cl)ccc3Cl)CC2)CC1	-38	-0.41	/	5	/
CCOC(=O)c1cc2c(ccn2C)n1CC(=O)N(CC)CC	/	/	0.14	/	/
COc1ccc(C2OC(=O)CC2C(=O)NCc2ccccc2Cl)cc1OC (configuration not stated)	8	/	-10*	/	0.078
CN(/C=C/C(=C/C=[N+](C)c1ccccc1)OCCCS(=O)(=O)[O-])c1ccccc1	0	/	-3.5*	/	0.056*
COc1ccc(C2N(C(=O)N3CCOCC3)CCN2S(=O)(=O)c2ccc(C)cc2)cc1 (configuration not stated)	23	0.59	1.9*	9	0.083
CCOC(=O)C1=C(C)OC(N)=C(C#N)C1c1ccc(C)s1 (configuration not stated)	23	/	3.2*	/	0.064*
O=C(Cn1c(NCCO)nc2ccccc21)NCCc1ccc(F)cc1	-26	0.16	/	6	/
O=C(O)c1ccccc1C1=Nc2ccc(O)cc2Oc2cc(O)ccc21	44	-0.36	/	17	0.054*
COc1ccc(CCn2cnc(=O)c(C#N)c2C)cc1OC	36	/	-0.13	/	/
Cn1c(SCC(=O)Nc2ccc3nc(SCC(=O)N4CCCC4)sc3c2)nnc1-c1ccc(N)cc1	11	0.92	0.066	6	/
COC(=O)/C=C1/SC(=NC(=O)c2ccccc2)NC1=O	/	0.11	/	9	/
Cc1cc(C2N=C(N)Nc3nc4ccccc4n32)c(C)n1-c1ccccc1Cl (configuration not stated)	10	-1.1	-5*	7	0.059*
Cn1c(=O)c2cc3ccccc3nc2n(C)c1=O	/	/	-5.1*	/	?
CC1CCC(C(C)C)C(OC(=O)Cn2c(-c3ccc(Br)cc3)[n+](C)c3ccccc32)C1 (configuration not stated)	0	/	-6.8*	/	0.044*
COc1cccc(-n2cc(CN(C)Cc3nc(Cc4cccc(F)c4)no3)cn2)c1	/	/	-0.83	/	/
Cc1ccc(CCN2C(=O)CCC2(C)C(=O)NC2CCCC2)cc1 (configuration not stated)	-15	1.1	1	9	0.072
COc1cccc(CNC(=O)CCC2CCCN(C(=O)C3CCOCC3)C2)c1 (configuration not stated)	/	/	0.26	/	/
Cc1cc(/C=N/NC(=O)C(=O)NCc2ccccn2)c(C)n1-c1ccccc1	19	0.86	2.7*	12	0.089
CCOC(=O)c1csc(NC(=O)c2cc(=O)c3ccccc3o2)n1	/	/	0.8	/	/
O=C(O)CSc1nnc(-c2ccc3c(c2)OCO3)o1	11	1.5	1.1	4	/
CCN1C(=O)/C(=C/c2ccc(C)s2)NC1=S	-4	-0.43	4.6*	9	0.094
CCCSc1nnc(NC(=O)Nc2ccc(F)cc2)s1	/	-0.92	-2	43*	0.062*
SMILES	INS promoter inh	SDO1 yeast rescue	ROMK primary	Measles CPE	ROMK hit retest
S=c1[nH]c2cc(-c3ccccc3)ccc2o1	/	/	/	/	0.11*
O=C1c2ccccc2S(=O)(=O)N1CC1CC(c2ccccc2)=NO1 (configuration not stated)	27	1.5	2.1*	2	0.068*
COc1ccc(Nc2nnc(SCc3cc([N+](=O)[O-])cc4c3OCOC4)s2)cc1	-27	-0.93	0.85	16	/
O=C(c1ccc(-c2ccccc2)cc1)N1CCN(c2ccccn2)CC1	-20	/	-0.71	/	/
C=CC[n+]1c(/C=C2\C=Cc3cc(C)ccc3N2CC)ccc2ccccc21	-413	/	-3.4*	/	0.053*
O=C(CCc1ccccc1)Nc1ccc(NC(=O)c2ccco2)cc1	/	0.27	-0.47	0	/
CCCSc1nnc2n(C)c(=O)c3c4c(sc3n12)CCC4	/	-0.12	/	2	/
CCOC(=O)N1CCN(C(=O)C2CCN(S(=O)(=O)c3ccc(F)cc3)CC2)CC1	/	/	-0.32	/	/
CCn1cc(C(=O)N2CCN(c3cccc(Cl)c3)CC2)c2cc(OC)c(OC)cc2c1=O	46	0.03	1.3*	5	0.071
N/C(=N/O)c1ccccc1N1CCC(Cc2ccccc2)CC1	/	/	-4.5*	/	0.074
CCOc1cccc(NC(=O)CSc2nc(C)c3c(c2C#N)CCCC3)c1	11	0.14	/	4	0.076
O=c1[nH]c(C(F)(F)F)nc2c1nnn2Cc1ccccc1F	-3	0.36	3.4*	14	0.077
COc1cccc(C(c2nnnn2C(C)(C)C)N2CCN(C3CCCCC3)CC2)c1OC (configuration not stated)	21	-0.04	-2.4*	8	?
Cc1noc(C)c1COC(=O)c1ccc2c(c1)S(=O)(=O)c1ccccc1C2=O	/	-0.91	/	15	0.078
Cc1ccccc1C(=O)NC1CCN(C(=O)N(c2ccccc2)c2ccccc2)CC1	-14	0.98	/	4	/
COc1ccc(Cl)cc1NC(=S)N(CCCN1CCOCC1)Cc1cn(C)c2ccccc12	-13	-1.4	-3.9*	10	0.078
CCn1cc(C(=O)N2CCN(c3ccc(F)cc3)CC2)c2cc(OC)c(OC)cc2c1=O	58	/	-0.32	/	0.078
Cc1ccc(S(=O)(=O)N2CCN(c3cc4c(cc3[N+](=O)[O-])n(C)c(=O)n4C)CC2)cc1	/	-1.1	/	3	/
COc1ccc(OC)c(Nc2nc3nonc3nc2N2CCCCC2)c1	/	-0.4	/	17	/
O=C(NCC(c1cccs1)N1CCOCC1)c1ccccc1NS(=O)(=O)c1ccc(Cl)cc1 (configuration not stated)	/	-0.23	/	7	/
O=C1c2ccccc2-c2n[nH]c(=O)c3ccc(N4CCCCC4)c1c23	/	/	0.027	/	/
CCCCNC(=O)C(=O)N/N=C/c1ccc(OCC(=O)Nc2cccc(OC)c2)c(OC)c1	-52	1.3	-0.54	9	/
O=C(c1ccc(-n2c(SCc3cccc(F)c3)nc3ccccc3c2=O)cc1)N1CCOCC1	-82	-0.6	-3.4*	17	0.059*
COc1cc2c(cc1OC)CN(c1nc(CN3CCOCC3)nc3sc4c(c13)CCCC4)CC2	23	-1.4	-2.4	0	/
Cc1ccc(C)c(N2CC(C(=O)O)CC2=O)c1 (configuration not stated)	/	/	0.02	/	/
SMILES	INS promoter inh	SDO1 yeast rescue	ROMK primary	Measles CPE	ROMK hit retest
O=S(=O)(c1ccc(NC(=S)NN=C2CCCCC2)cc1)N1CCOCC1	/	/	0.78	/	/
CCN1C(=O)/C(=c2/s/c(=C3\SC(C)=C(C)N3CC)c(=O)n2CC)N(c2ccccc2)C1=S	-369	/	/	/	/
CN(C)/C=N/c1c(C#N)cnn1-c1ncnc2sc(-c3ccccc3)cc12	/	-1.4	/	18	0.063*
COc1ccccc1CN1C(=O)c2ccccc2C1C(=O)NC1CCC(C)CC1 (configuration not stated)	0	/	0.59	/	/
O=C(c1ccco1)N1CCN(c2cc(N3CCOCC3)c(F)cc2[N+](=O)[O-])CC1	0	/	-0.45	/	/
COC(=O)/C=C1\SC(=NC(=O)c2cccc(Cl)c2)NC1=O	12	0.24	/	8	0.052*
COc1ccc(C(=O)CSc2ccc(-c3ccccc3)nn2)cc1	/	0.15	/	7	/
